Columns and labels:
Assay in all cases: PBM; 200 nM protein, PBS
Conditions in all cases: dsDNA, one strand shown
HESX1 [1] = biological target: HESX1 (Homo sapiens, UniProt Q9UBX0 95-180, R165K)
HOXB4 [2] = biological target: HOXB4 (Homo sapiens, UniProt P17483 148-234)
SHOX [3] = biological target: SHOX (Homo sapiens, UniProt O15266 103-189)
HESX1 [4] = biological target: HESX1 (Homo sapiens, UniProt Q9UBX0 95-180)
HOXA4 = HOXA4 (Homo sapiens, UniProt Q00056 201-287, R217L)
HOXB4 [5] = biological target: HOXB4 (Homo sapiens, UniProt P17483 148-234, V174I)
Chain of HOXB4 (Homo sapiens, UniProt P17483 148-234, V174I) (P17483 148-234 V174I): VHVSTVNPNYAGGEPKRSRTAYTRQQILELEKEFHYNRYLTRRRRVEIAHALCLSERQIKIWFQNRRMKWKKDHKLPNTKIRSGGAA

MSX2 [6] = biological target: MSX2 (Homo sapiens, UniProt P35548 130-214, R199I)
Chain of MSX2 (Homo sapiens, UniProt P35548 130-214, R199I) (P35548 130-214 R199I): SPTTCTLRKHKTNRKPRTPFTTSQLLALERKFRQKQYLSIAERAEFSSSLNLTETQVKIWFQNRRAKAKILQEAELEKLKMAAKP

ALX3 [7] = biological target: ALX3 (Homo sapiens, UniProt O95076 139-225, N203Q)
Chain of ALX3 (Homo sapiens, UniProt O95076 139-225, N203Q) (O95076 139-225 N203Q): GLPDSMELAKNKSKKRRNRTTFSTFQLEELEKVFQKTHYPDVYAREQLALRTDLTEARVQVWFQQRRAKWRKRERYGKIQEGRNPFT

SHOX [8] = biological target: SHOX (Homo sapiens, UniProt O15266 103-189, R173C)
Chain of SHOX (Homo sapiens, UniProt O15266 103-189, R173C) (O15266 103-189 R173C): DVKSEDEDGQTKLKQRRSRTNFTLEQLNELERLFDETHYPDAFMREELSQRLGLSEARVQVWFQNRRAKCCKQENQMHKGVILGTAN

ALX3 [9] = biological target: ALX3 (Homo sapiens, UniProt O95076 139-225)
Chain of ALX3 (Homo sapiens, UniProt O95076 139-225) (O95076 139-225): as the sequence (O95076 139-225 N203Q) above, with Q65N counted along it

PROP1 [10] = biological target: PROP1 (Homo sapiens, UniProt O75360 56-141)
Chain of PROP1 (Homo sapiens, UniProt O75360 56-141) (O75360 56-141): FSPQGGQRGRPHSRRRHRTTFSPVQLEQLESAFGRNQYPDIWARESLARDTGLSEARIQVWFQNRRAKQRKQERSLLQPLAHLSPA

HESX1 [11] = biological target: HESX1 (Homo sapiens, UniProt Q9UBX0 95-180, R109Q)
Chain of HESX1 (Homo sapiens, UniProt Q9UBX0 95-180, R109Q) (Q9UBX0 95-180 R109Q): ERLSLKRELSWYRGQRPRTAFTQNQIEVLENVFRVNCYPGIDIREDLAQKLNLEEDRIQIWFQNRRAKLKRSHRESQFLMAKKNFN

PROP1 [12] = biological target: PROP1 (Homo sapiens, UniProt O75360 56-141, R99H)
Chain of PROP1 (Homo sapiens, UniProt O75360 56-141, R99H) (O75360 56-141 R99H): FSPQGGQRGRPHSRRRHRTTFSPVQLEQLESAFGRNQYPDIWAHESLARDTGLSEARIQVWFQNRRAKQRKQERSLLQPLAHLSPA

ALX3 [13] = biological target: ALX3 (Homo sapiens, UniProt O95076 139-225, L168Q)
Chain of ALX3 (Homo sapiens, UniProt O95076 139-225, L168Q) (O95076 139-225 L168Q): as the sequence (O95076 139-225 N203Q) above, with L30Q, Q65N counted along it

HESX1 [14] = biological target: HESX1 (Homo sapiens, UniProt Q9UBX0 95-180, P111T)
Chain of HESX1 (Homo sapiens, UniProt Q9UBX0 95-180, P111T) (Q9UBX0 95-180 P111T): as the sequence (Q9UBX0 95-180 R109Q) above, with Q15R, P17T counted along it

ALX3 [15] = biological target: ALX3 (Homo sapiens, UniProt O95076 139-225, L168V)
Chain of ALX3 (Homo sapiens, UniProt O95076 139-225, L168V) (O95076 139-225 L168V): as the sequence (O95076 139-225 N203Q) above, with L30V, Q65N counted along it

PROP1 [16] = biological target: PROP1 (Homo sapiens, UniProt O75360 56-141, F88S)
Chain of PROP1 (Homo sapiens, UniProt O75360 56-141, F88S) (O75360 56-141 F88S): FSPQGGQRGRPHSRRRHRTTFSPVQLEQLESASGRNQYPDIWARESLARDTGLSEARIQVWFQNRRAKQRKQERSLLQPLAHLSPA

MSX2 [17] = biological target: MSX2 (Homo sapiens, UniProt P35548 130-214, F161Y)
Chain of MSX2 (Homo sapiens, UniProt P35548 130-214, F161Y) (P35548 130-214 F161Y): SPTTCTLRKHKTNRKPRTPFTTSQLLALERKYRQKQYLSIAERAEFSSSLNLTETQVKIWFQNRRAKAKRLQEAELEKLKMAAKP

HESX1 [18] = biological target: HESX1 (Homo sapiens, UniProt Q9UBX0 95-180, F115L)
Chain of HESX1 (Homo sapiens, UniProt Q9UBX0 95-180, F115L) (Q9UBX0 95-180 F115L): as the sequence (Q9UBX0 95-180 R109Q) above, with Q15R, F21L counted along it

ALX3 [19] = biological target: ALX3 (Homo sapiens, UniProt O95076 139-225, N203S)
Chain of ALX3 (Homo sapiens, UniProt O95076 139-225, N203S) (O95076 139-225 N203S): as the sequence (O95076 139-225 N203Q) above, with Q65S counted along it

Chain of HESX1 (Homo sapiens, UniProt Q9UBX0 95-180) (Q9UBX0 95-180): as the sequence (Q9UBX0 95-180 R109Q) above, with Q15R counted along it
Chain of SHOX (Homo sapiens, UniProt O15266 103-189) (O15266 103-189): as the sequence (O15266 103-189 R173C) above, with C71R counted along it
Chain of HOXB4 (Homo sapiens, UniProt P17483 148-234) (P17483 148-234): as the sequence (P17483 148-234 V174I) above, with I27V counted along it
Chain of HOXA4 (Q00056 201-287 R217L): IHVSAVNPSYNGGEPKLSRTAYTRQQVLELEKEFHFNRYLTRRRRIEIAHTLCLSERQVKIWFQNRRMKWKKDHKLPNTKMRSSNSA
Chain of HESX1 (Homo sapiens, UniProt Q9UBX0 95-180, R165K) (Q9UBX0 95-180 R165K): as the sequence (Q9UBX0 95-180 R109Q) above, with Q15R, R71K counted along it

Sequence | binding signal (HESX1 [1]) | binding signal (HOXB4 [2]) | binding signal (SHOX [3]) | binding signal (HESX1 [4]) | binding signal (HOXA4) | binding signal (HOXB4 [5]) | binding signal (MSX2 [6]) | binding signal (ALX3 [7]) | binding signal (SHOX [8]) | binding signal (ALX3 [9]) | binding signal (PROP1 [10]) | binding signal (HESX1 [11]) | binding signal (PROP1 [12]) | binding signal (ALX3 [13]) | binding signal (HESX1 [14]) | binding signal (ALX3 [15]) | binding signal (PROP1 [16]) | binding signal (MSX2 [17]) | binding signal (HESX1 [18]) | binding signal (ALX3 [19])
CCTAATTA | 13.4 upbm affinity estimate (log intensity, higher = more binding, comparable within an allelic series) | 13.5 upbm affinity estimate (log intensity, higher = more binding, comparable within an allelic series) | 13 upbm affinity estimate (log intensity, higher = more binding, comparable within an allelic series) | 13.3 upbm affinity estimate (log intensity, higher = more binding, comparable within an allelic series) | 12.6 upbm affinity estimate (log intensity, higher = more binding, comparable within an allelic series) | 14.2 upbm affinity estimate (log intensity, higher = more binding, comparable within an allelic series) | 13.2 upbm affinity estimate (log intensity, higher = more binding, comparable within an allelic series) | 8.45 upbm affinity estimate (log intensity, higher = more binding, comparable within an allelic series) | 10.4 upbm affinity estimate (log intensity, higher = more binding, comparable within an allelic series) | 12.9 upbm affinity estimate (log intensity, higher = more binding, comparable within an allelic series) | 12.1 upbm affinity estimate (log intensity, higher = more binding, comparable within an allelic series) | 9.96 upbm affinity estimate (log intensity, higher = more binding, comparable within an allelic series) | 12.2 upbm affinity estimate (log intensity, higher = more binding, comparable within an allelic series) | 11.2 upbm affinity estimate (log intensity, higher = more binding, comparable within an allelic series) | 12 upbm affinity estimate (log intensity, higher = more binding, comparable within an allelic series) | 10.8 upbm affinity estimate (log intensity, higher = more binding, comparable within an allelic series) | 7.86 upbm affinity estimate (log intensity, higher = more binding, comparable within an allelic series) | 13.7 upbm affinity estimate (log intensity, higher = more binding, comparable within an allelic series) | 8.21 upbm affinity estimate (log intensity, higher = more binding, comparable within an allelic series) | 8.58 upbm affinity estimate (log intensity, higher = more binding, comparable within an allelic series)
AGCAATTA | 12.6 upbm affinity estimate (log intensity, higher = more binding, comparable within an allelic series) | 13 upbm affinity estimate (log intensity, higher = more binding, comparable within an allelic series) | 11.9 upbm affinity estimate (log intensity, higher = more binding, comparable within an allelic series) | 12.7 upbm affinity estimate (log intensity, higher = more binding, comparable within an allelic series) | 12 upbm affinity estimate (log intensity, higher = more binding, comparable within an allelic series) | 13.7 upbm affinity estimate (log intensity, higher = more binding, comparable within an allelic series) | 13.2 upbm affinity estimate (log intensity, higher = more binding, comparable within an allelic series) | 8.32 upbm affinity estimate (log intensity, higher = more binding, comparable within an allelic series) | 9.41 upbm affinity estimate (log intensity, higher = more binding, comparable within an allelic series) | 12.4 upbm affinity estimate (log intensity, higher = more binding, comparable within an allelic series) | 11.4 upbm affinity estimate (log intensity, higher = more binding, comparable within an allelic series) | 9.19 upbm affinity estimate (log intensity, higher = more binding, comparable within an allelic series) | 11.4 upbm affinity estimate (log intensity, higher = more binding, comparable within an allelic series) | 10.5 upbm affinity estimate (log intensity, higher = more binding, comparable within an allelic series) | 11.1 upbm affinity estimate (log intensity, higher = more binding, comparable within an allelic series) | 9.97 upbm affinity estimate (log intensity, higher = more binding, comparable within an allelic series) | 7.59 upbm affinity estimate (log intensity, higher = more binding, comparable within an allelic series) | 13.8 upbm affinity estimate (log intensity, higher = more binding, comparable within an allelic series) | 7.88 upbm affinity estimate (log intensity, higher = more binding, comparable within an allelic series) | 8.41 upbm affinity estimate (log intensity, higher = more binding, comparable within an allelic series)
TCAATTAA | 13.4 upbm affinity estimate (log intensity, higher = more binding, comparable within an allelic series) | 13.3 upbm affinity estimate (log intensity, higher = more binding, comparable within an allelic series) | 12.4 upbm affinity estimate (log intensity, higher = more binding, comparable within an allelic series) | 13.2 upbm affinity estimate (log intensity, higher = more binding, comparable within an allelic series) | 12.4 upbm affinity estimate (log intensity, higher = more binding, comparable within an allelic series) | 14 upbm affinity estimate (log intensity, higher = more binding, comparable within an allelic series) | 12.8 upbm affinity estimate (log intensity, higher = more binding, comparable within an allelic series) | 8.44 upbm affinity estimate (log intensity, higher = more binding, comparable within an allelic series) | 9.85 upbm affinity estimate (log intensity, higher = more binding, comparable within an allelic series) | 12.7 upbm affinity estimate (log intensity, higher = more binding, comparable within an allelic series) | 11.6 upbm affinity estimate (log intensity, higher = more binding, comparable within an allelic series) | 9.91 upbm affinity estimate (log intensity, higher = more binding, comparable within an allelic series) | 12 upbm affinity estimate (log intensity, higher = more binding, comparable within an allelic series) | 11 upbm affinity estimate (log intensity, higher = more binding, comparable within an allelic series) | 11.9 upbm affinity estimate (log intensity, higher = more binding, comparable within an allelic series) | 10.5 upbm affinity estimate (log intensity, higher = more binding, comparable within an allelic series) | 7.83 upbm affinity estimate (log intensity, higher = more binding, comparable within an allelic series) | 13.5 upbm affinity estimate (log intensity, higher = more binding, comparable within an allelic series) | 7.87 upbm affinity estimate (log intensity, higher = more binding, comparable within an allelic series) | 8.6 upbm affinity estimate (log intensity, higher = more binding, comparable within an allelic series)
CTAATTAG | 14 upbm affinity estimate (log intensity, higher = more binding, comparable within an allelic series) | 13.6 upbm affinity estimate (log intensity, higher = more binding, comparable within an allelic series) | 13.6 upbm affinity estimate (log intensity, higher = more binding, comparable within an allelic series) | 13.7 upbm affinity estimate (log intensity, higher = more binding, comparable within an allelic series) | 12.6 upbm affinity estimate (log intensity, higher = more binding, comparable within an allelic series) | 14.2 upbm affinity estimate (log intensity, higher = more binding, comparable within an allelic series) | 13.6 upbm affinity estimate (log intensity, higher = more binding, comparable within an allelic series) | 8.69 upbm affinity estimate (log intensity, higher = more binding, comparable within an allelic series) | 11.1 upbm affinity estimate (log intensity, higher = more binding, comparable within an allelic series) | 13 upbm affinity estimate (log intensity, higher = more binding, comparable within an allelic series) | 12.4 upbm affinity estimate (log intensity, higher = more binding, comparable within an allelic series) | 10.9 upbm affinity estimate (log intensity, higher = more binding, comparable within an allelic series) | 12.6 upbm affinity estimate (log intensity, higher = more binding, comparable within an allelic series) | 11.6 upbm affinity estimate (log intensity, higher = more binding, comparable within an allelic series) | 12.5 upbm affinity estimate (log intensity, higher = more binding, comparable within an allelic series) | 11.3 upbm affinity estimate (log intensity, higher = more binding, comparable within an allelic series) | 8.3 upbm affinity estimate (log intensity, higher = more binding, comparable within an allelic series) | 13.9 upbm affinity estimate (log intensity, higher = more binding, comparable within an allelic series) | 8.53 upbm affinity estimate (log intensity, higher = more binding, comparable within an allelic series) | 8.81 upbm affinity estimate (log intensity, higher = more binding, comparable within an allelic series)

Source: article PMC11006913
